High-throughput results deposited in PubChem by National Center for Advancing Translational Sciences (NCATS).
This excerpt belongs to a sample that is enriched for hits.
IL1B secr inh = qHTS for Inhibitors of Inflammasome Signaling: IL-1-beta AlphaLISA Primary Screen. activity change, % at 57.5 µM. AID 743279, 2014. 360,000 tested, 4.7% active. THP-1 LPS/ATP IL-1B secretion, AlphaLISA, 16 h; stronger effect = lower value; in the data active = activity change below about -50%; inconclusive = mostly about -30% to -49%
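THP-1 cells pretreated 1 hr with compounds (up to 57.5 uM final), then stimulated with LPS (250 ng/mL final) plus ATP (1.25 mM final); secreted IL-1B measured by AlphaLISA after 16 hr, decreased signal indicating inhibition.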
TDP1 cell noCPT = qHTS for Inhibitors of human tyrosyl-DNA phosphodiesterase 1 (TDP1): qHTS in cells in absence of CPT; 420,000 tested, 15% active; Potency, µM (titrated, usually from 46.2 µM), for inactives: top-dose activity change, negative = growth inhibition, actives largely listed as inhibitors; DT40 Tdp1-/- hTDP1 cells, no CPT, ATP luminescence, 48 h; AID 686978, 2013; also: potency is read from the fitted curve at half-maximal effect; nearly all actives have a fitted effect of over 55% in size
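Compound effects on proliferation are scored in DT40 Tdp1-/-;hTDP1 cells in the absence of CPT. ATP levels (CellTiter-Glo luminescence) are recorded after a ≥48 hr, 37 °C incubation.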
HT1080NT lethal = qHTS for induction of synthetic lethality in tumor cells producing 2HG: qHTS for the HT-1080-NT fibrosarcoma cell line; HT-1080-NT fibrosarcoma viability, CellTiter-Glo ATP luminescence, 48 h; Potency, µM (doses to about 46.1 µM), inactives show top-dose activity, negative = less viability, hits mostly cytotoxic; 360,000 tested, 1.6% active; AID 686970, 2013;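 also: NT is the 2HG producing partner of a matched IDH1 knockdown line; potency is read from the fitted curve at half-maximal effect; 0% = DMSO-treated cells and -100% = media-only wells without cells; nearly all actives have a fitted effect of over 55% in size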
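Fibrosarcoma NT cells, 750 per well in 5% FBS RPMI, were exposed to compound for 48 hours. Viability: CellTiter-Glo luminescence.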
12-LOX inh = Primary qHTS assay for inhibitors of human arachidonate 12S-lipoxygenase (ALOX12): Round 2; AID 1671190, 2021; 580,000 tested, 1.1% active; Potency, µM (titrated, usually from 108 µM), without a hit: top-dose activity change, negative = inhibition, hits mostly inhibitors; purified 12hLO, xylenol orange hydroperoxide absorbance; also: potency is read from the fitted curve at half-maximal effect
Target sequence (P18054 whole entry, looked up): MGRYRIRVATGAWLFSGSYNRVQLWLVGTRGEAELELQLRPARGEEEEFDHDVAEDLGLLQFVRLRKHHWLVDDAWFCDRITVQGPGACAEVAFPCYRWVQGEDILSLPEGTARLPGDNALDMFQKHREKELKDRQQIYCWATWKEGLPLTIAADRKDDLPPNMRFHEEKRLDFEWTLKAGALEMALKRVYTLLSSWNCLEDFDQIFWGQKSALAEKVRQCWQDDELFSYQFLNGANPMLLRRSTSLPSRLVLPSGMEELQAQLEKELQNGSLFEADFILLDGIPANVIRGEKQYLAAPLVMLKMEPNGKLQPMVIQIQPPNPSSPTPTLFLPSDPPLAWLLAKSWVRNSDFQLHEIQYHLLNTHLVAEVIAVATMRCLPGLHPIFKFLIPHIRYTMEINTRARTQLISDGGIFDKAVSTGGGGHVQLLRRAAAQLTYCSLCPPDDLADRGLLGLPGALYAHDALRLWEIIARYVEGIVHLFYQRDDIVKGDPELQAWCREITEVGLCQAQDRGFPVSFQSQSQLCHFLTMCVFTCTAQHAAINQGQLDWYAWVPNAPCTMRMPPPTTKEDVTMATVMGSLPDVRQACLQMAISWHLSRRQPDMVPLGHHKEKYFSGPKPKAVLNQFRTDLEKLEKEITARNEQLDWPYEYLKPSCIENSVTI
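Purified human 12hLO (150 nM final) in 25 mM Hepes, 0.01% Triton X-100, pH 7.0 was preincubated 15 min at room temperature with compound. Then 40 uM arachidonic acid was added, 30 min. Hydroperoxide was read by Fe-XO absorbance ratio 573/405 nm.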
TDP1 cell CPT = qHTS for Inhibitors of human tyrosyl-DNA phosphodiesterase 1 (TDP1): qHTS in cells in presence of CPT; chicken DT40 Tdp1-/-;hTDP1 cells + 20 nM CPT, ATP luminescence, 48 h; Potency, µM (doses to about 46.2 µM), without a hit: top-dose activity change, negative = growth inhibition, most hits filed as inhibitors; 420,000 tested, 12% active; also: potency is read from the fitted curve at half-maximal effect; nearly all actives have a fitted effect of over 55% in size
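Chicken DT40 Tdp1-/- cells complemented with human TDP1, 400 cells/well, exposed to compounds plus 20 nM camptothecin for at least 48 h at 37 C; viability read as ATP content by CellTiter-Glo luminescence.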
HT1080 IDH1KD tx = qHTS for induction of synthetic lethality in tumor cells producing 2HG: qHTS for the HT-1080-IDH1KD cell line; HT-1080 IDH1 knockdown viability, ATP luminescence, 48 h; Potency, µM (titrated, usually from 46.1 µM), without a hit: top-dose activity, negative = toxicity, actives largely listed as cytotoxic; 360,000 tested, 2% active; AID 686971, 2013;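 also: potency is read from the fitted curve at half-maximal effect; 0% = DMSO wells and -100% = cell-free medium wells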
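Using the IDH1-knockdown HT-1080 line run in the same batch and compound series as the NT line, viability after 48 h at 37 °C was determined by CellTiter-Glo luminescence and expressed as % activity.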
The depositor's hits bear a star; u = inconclusive; x = no result given; [ ] = remark or other dose. Unless noted, calls follow the shape of the dose curve; as a rule, active = well fitted curve in the direction sought with a large enough effect; inconclusive = small, poorly fitted or top-dose-only effect, or another doubt; inactive = no such curve, though single readings can be large; an effect the other way counts as inactive or inconclusive. Unless noted, % is scaled to controls: 0 for no effect and ±100 for the full control effect.

SMILES	IL1B secr inh	TDP1 cell noCPT	HT1080NT lethal	12-LOX inh	TDP1 cell CPT	HT1080 IDH1KD tx
Cc1cc(Cl)ccc1NC(=O)CN1CCCC1	-4.2	-0.8%	13.0%	6.3%	12.7%	16.8%
COc1ccc2c(c1)Cc1sc(NC(=O)c3cccnc3)nc1-2	u	20.6µM*	16.7%	-22.5%	u	5.0%
COc1cccc(N(CC(=O)NCCSc2ccccn2)S(=O)(=O)c2ccccc2)c1	-59.0*	u	-0.7%	-0.8%	-20.1%	-5.2%
NC(=O)NC(=O)COC(=O)c1ccc(OC(F)(F)F)cc1	0.1	2.7%	3.6%	3.5%	-3.6%	-0.5%
CC(C)CN1CCc2[nH]cnc2C12CCN(C(=O)CN1CCOC1=O)CC2	x	x	x	11.3%	x	x
Cc1ccc(-c2nnc(-c3cccc4ccccc34)o2)cc1	-2.6	20.6µM*	-3.7%	-2.9%	16.4µM*	-8.1%
Cc1cc(C(=O)COC(=O)C2=NNC(=O)CC2)c(C)n1-c1ccccc1	5.9	-13.3%	24.9%	-2.9%	-23.9%	3.5%
Cc1ccc(-c2ccc(CN)cc2)c(C)c1	x	x	x	0.3%[12.5 µM]	x	x
CCOC(=O)c1cccc(NC(=O)CCn2c(-c3ccc(F)cc3)cc(C(=O)OCC)c2C)c1	x	13µM*	x	-28.8%	20.6µM*	x
Clc1ccc(-c2csc(NC3CC3)n2)cc1	x	x	x	8.91µM*	x	x
COc1ccc(OC)c(CNc2ncnc3c2nc2n3CCCC2)c1	x	u	x	-13.1%	13µM*	x
CCOc1ccc2nc(Nc3nc(C)c(Cc4ccccc4)c(=O)[nH]3)nc(C)c2c1	x	x	x	-6.5%	x	x
O=C(Cc1cccc2ccccc12)NCCc1cccnc1	x	x	x	20.7%	x	x
O=c1[nH]c2cccc(Cl)c2n(CCNc2ncc(C(F)(F)F)cc2Cl)c1=O	-28.9	u	23.1µM*	u	u	u
CCc1noc(-c2cn(C3CCN(C(=O)c4cccs4)C3)nn2)n1 (stereo not drawn)	x	x	x	37.1%	x	x
Oc1ccc(C(c2nnnn2CCc2ccccc2)N2CCN(c3nc4ccccc4s3)CC2)cc1 (stereo not drawn)	-50.0*	13µM*	6.6%	-17.3%	16.4µM*	-2.8%
O=C(Cc1sc(Nc2ccccc2)nc1-c1ccccc1)NCc1ccccc1	-68.4*	u	u	-0.5%	16.4µM*	u
O=C(c1ccc(CS(=O)c2cccc(Cl)c2)o1)N1CCN(c2ccccn2)CC1 (stereo not drawn)	82.5	9.2µM*	u	0.5%	u	u
COc1cc2c(cc1OC)CN(C(=O)c1ccc3nc[nH]c3c1)CC2	67.8	3.26µM*	10.3µM*	-7.6%	3.26µM*	11.6µM*
COc1ccc(CNCCC(c2ccccc2)c2ccc3c(c2)OCO3)cc1 (stereo not drawn)	-87.5*	5.8µM*	u	u	5.8µM*	u
Cc1cc(C)cc(Oc2nc(C(F)(F)F)nc3ccccc23)c1	12.2	20.6µM*	u	13.9%	18.4µM*	u
O=C(NCCCc1ccccc1)C1CCN(C(=O)c2ncn3c2COC(c2ccc(F)cc2)C3)CC1 (stereo not drawn)	x	x	x	13.1%	x	x
COCCn1nnnc1CN(Cc1cc2cc(OC)c(OC)cc2[nH]c1=O)C1CCCC1	0.0	-0.3%	-12.2%	24.1%	-7.5%	-11.1%
CC(=O)OC(C(N)=O)C(OC(C)=O)C(N)=O (stereo not drawn)	x	x	x	6.1%	x	x
COc1cccc(S(=O)(=O)NCc2ccc3c(c2)OCO3)c1	-6.2	-18.5%	3.3%	13.3%	-21.8%	-2.3%
SMILES	IL1B secr inh	TDP1 cell noCPT	HT1080NT lethal	12-LOX inh	TDP1 cell CPT	HT1080 IDH1KD tx
Oc1c(C(Nc2ccccn2)c2cccnc2)cc(Cl)c2cccnc12 (stereo not drawn)	44.4	5.17µM*	u	u	4.61µM*	u
CCN1CCCc2cc(CN(CCN3CCOCC3)C(=S)Nc3cccc(C)c3)ccc21	u	u	-19.4%	-0.7%	16.4µM*	-11.5%
Cc1ccc(-n2ncc(C(=O)NCCN3CCc4ccccc4C3)c2C2CCN(C(=O)OC(C)(C)C)CC2)cc1	x	18.4µM*	x	-16.3%	20.6µM*	x
Cc1ccc(C2(C)CC(C)(C)N(C(=O)CSc3nnc(C)s3)c3ccccc32)cc1 (stereo not drawn)	-85.2*	16.4µM*	u	0.0%	20.6µM*	u
COc1cc(/C=N/NC(N)=S)ccc1OC(=O)c1ccc(C)cc1	44.1	-17.7%	-7.3%	u	-20.1%	u
Cc1ccc(OCC(O)CNC2CCCC2)c(C)c1 (stereo not drawn)	-7.6	u	-16.8%	-0.9%	-26.6%	-15.6%
Cc1ccc(Cn2cc(CN(C3CC3)S(=O)(=O)c3ccccc3Br)nn2)cc1	x	x	x	-3.4%	x	x
Cc1cccc(CNC(=O)c2oc3c(c2C)-c2nn(Cc4ccccc4Cl)cc2CC3)c1	x	20.6µM*	x	-10.0%	u	x
Cc1ccc2oc(C(=O)N(Cc3ccccc3)C3CCS(=O)(=O)C3)c(C)c2c1 (stereo not drawn)	11.3	-28.3%	-5.9%	-28.4%	u	-2.7%
O=C(NCC(c1ccc2c(c1)OCO2)N1CCN(c2ccccc2)CC1)c1ccccc1 (stereo not drawn)	x	10.3µM*	x	-17.0%	13µM*	x
COc1cc2c(cc1OC)[C@H](C)N(CC1C(=O)O[C@@H]3C[C@@]4(C)CCC[C@H](C)[C@@]45OC5[C@H]13)CC2 (stereo partly drawn)	x	u	x	6.5%	-25.8%[9.04 µM]	x
O=C(c1cccc(F)c1)N1CCC2(CCCN(c3ccncc3)C2)CC1	x	u	x	7.2%[57.4 µM]	-5.4%	x
Cc1ccc(-c2cc(-c3ccccc3)[nH]c(=S)c2C#N)cc1	-17.3	6.4%	23.6%	0.0%	-3.2%	15.6%
COc1ccc(-n2nc(C(=O)NCC(=O)Nc3cc(OC)c(OC)c(OC)c3)c3ccccc3c2=O)cc1Cl	0.0	1.64µM*	-22.0%	-11.7%	u	-24.3%
CC(C)Oc1ccc(NC(=O)CCc2c[nH]c3ccccc23)cc1	x	x	x	12.0%	x	x
